# GDH-TPI counter-1 – inhibits GDH-TPI coupling enzymes, artifact for Mtb FBA screen. GDH-TPI coupled enzyme counterscreen, NADH absorbance. inhibition, % at 4.8 µM. 360,000 compounds, 1.2% hits; in the data active means inhibition above about 30%;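 further: 0% = DMSO wells and 100% = wells lacking the enzyme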
# 3CLpro inhibitor – SARS-CoV 3CLpro protease inhibition | recombinant SARS-CoV 3CLpro, quenched FRET peptide cleavage | inhibition, % at 6 µM | 290,000 compounds, 0.14% hits | AID 1706; in the data active means inhibition above about 12%
# DUSP3 inh – inhibitors of human VHR1 phosphatase (DUSP3) | P51452 | recombinant VHR phosphatase, pNPP absorbance | inhibition, % at 13.3 µM | 290,000 compounds, 0.52% hits | AID 1654; in the data active means inhibition above about 50%
# Target sequence (P51452 whole entry, looked up): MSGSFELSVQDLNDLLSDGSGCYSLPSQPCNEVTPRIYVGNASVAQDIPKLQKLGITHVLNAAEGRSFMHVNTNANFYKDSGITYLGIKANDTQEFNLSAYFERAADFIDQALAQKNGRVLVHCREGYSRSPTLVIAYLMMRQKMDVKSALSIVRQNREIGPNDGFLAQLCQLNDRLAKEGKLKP
# CCHF vOTU inh – blocks the CCHF virus ovarian tumor domain protease. CCHFV vOTU protease, Pep-AMC fluorescence. inhibition, % at 11.5 µM. 370,000 compounds, 0.55% hits. AID 651958; in the data active means inhibition above about 30%; further: 0% = vehicle wells with enzyme and 100% = no enzyme wells
# RecA splice inh – Mtb RecA intein splicing inhibition | cell-free RecA intein splicing, fluorescence | inhibition, % (no concentration beside the values) | 290,000 compounds, 0.75% hits | P9WHJ3 | AID 2221; in the data active means inhibition above about 30%;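 further: 0% = vehicle wells and 100% = reference inhibitor control wells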
# FBA Mtb inh – inhibitors of M. tuberculosis fructose-bisphosphate aldolase; purified M. tuberculosis FBA, fluorescence read-out; inhibition, % at 1 µM; 360,000 compounds, 2.3% hits; P9WQA3;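 further: 0% = vehicle and 100% = reference inhibitor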
# Target sequence (P9WQA3 whole entry, looked up): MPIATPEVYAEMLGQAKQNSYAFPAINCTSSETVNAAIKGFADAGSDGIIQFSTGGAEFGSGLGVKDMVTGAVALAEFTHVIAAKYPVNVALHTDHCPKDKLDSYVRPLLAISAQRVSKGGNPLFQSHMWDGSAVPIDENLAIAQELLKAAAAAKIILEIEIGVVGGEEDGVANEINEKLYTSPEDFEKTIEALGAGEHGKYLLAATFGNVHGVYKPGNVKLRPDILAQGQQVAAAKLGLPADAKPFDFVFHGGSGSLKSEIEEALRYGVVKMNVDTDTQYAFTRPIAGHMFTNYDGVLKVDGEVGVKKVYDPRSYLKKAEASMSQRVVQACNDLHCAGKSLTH
# Mtb FBA inh conf – confirmation of M. tuberculosis fructose-bisphosphate aldolase inhibitors; shares compounds with FBA Mtb inh; purified M. tuberculosis FBA, fluorescence read-out; inhibition, % at 1 µM; 5,600 compounds, 78% hits;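 further: 0% = vehicle wells and 100% = reference inhibitor wells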
# GDH-TPI counter-2 – counter-screen for M. tuberculosis FBA inhibitors: GDH-TPI coupled enzyme inhibition; shares compounds with FBA Mtb inh; GDH-TPI coupled enzyme counterscreen, fluorescence; 5,600 compounds, 81% hits; inhibition, % at 1 µM; in the data active means inhibition above about 10%
# GDH-TPI dose – counter-screen for M. tuberculosis FBA inhibitors: GDH-TPI dose response; shares compounds with FBA Mtb inh; GDH-TPI coupled enzyme assay, fluorescence, artifact counterscreen; IC50, µM; 170 compounds, 79% hits; AID 652145; call rule not given here
# The depositor's hits bear a star; · = not tested or not shown; + = active, no number. The list is not random: actives were taken first. Their share in the collection is about 4.7%. Unless noted, no stated cut-off is given here; in the data, active means inhibition above about 27%; inactive means the rest.
SMILES,GDH-TPI counter-1,3CLpro inhibitor,DUSP3 inh,CCHF vOTU inh,RecA splice inh,FBA Mtb inh,Mtb FBA inh conf,GDH-TPI counter-2,others
Nc1nnc(-c2ccncc2)s1,9,1,22,-23,0,52*,5,-1,
CCOCCCNC(=S)NCCCNc1nc2c(C)cc(C)cc2cc1C#N,6,-3,24,-14,·,38*,+,147*,
CCCNS(=O)(=O)c1ccc(OCC(=O)NCC2CCCO2)cc1 (stereo unspecified),5,3,26,8,-2,-1,·,·,
O=C(Oc1ccc2c3c(c(=O)oc2c1)CCCC3)c1cccs1,7,2,-5,-68,8,82*,+,+,
CCCOc1ccc(/C=N/n2nnnc2N)cc1OC,30,0,9,9,-2,9,·,·,
Cc1ccc([C@@H]2CC=C(C(=O)O)[C@H](c3ccccc3)N2S(=O)(=O)c2ccccc2C)cc1,3,·,·,12,·,1,·,·,
COc1ccc(N2CCN(C(=O)c3cccnc3)CC2)c([N+](=O)[O-])c1,-4,6,35,-13,-3,-1,·,·,
C[C@H](CO)N1C[C@H](C)[C@H](CN(C)C(=O)OCc2ccccc2)OCc2cnnn2CCCC1=O,8,·,·,-1,·,-2,·,·,
O=c1c2c(-c3ccccc3)csc2nc2c3ccccc3c(NCCN3CCOCC3)nn12,0,-4,22,-36,-6,29*,94*,66*,
CCc1cc2c(=O)c(-c3ccc4c(c3)OCO4)coc2c(CN(C)C)c1O,28,2,·,-22,-2,23,·,·,
CC1CCN(CCCNC(=O)c2ccc(CS(=O)(=O)Cc3ccc(Cl)cc3)o2)CC1,6,1,4,12,-6,-1,·,·,
CN(C)c1ccc(-c2ccnc3c2CC(C)(C(=O)NCc2ccc(F)c(F)c2)O3)cc1 (stereo unspecified),25,·,·,-9,·,44*,103*,78*,
CCOC(=O)N1CCN(C(=O)C[C@@H]2C[C@@]3(C(=O)OC)CC(C)(C)CC=C3N(Cc3ccccc3)C2=O)CC1,·,·,·,20,·,·,·,·,
Cn1nc(-c2ccc(Cl)cc2)c2cc(C(=O)NCC3CCCO3)sc21 (stereo unspecified),7,4,0,-19,4,63*,81*,57*,
COCc1cc(C)nc(N2CCOCC2)c1C#N,6,0,-9,-25,1,32*,37*,37*,
O=C(CCCCCN1C(=O)c2ccccc2C1=O)Oc1ccc2c3c(c(=O)oc2c1)CCC3,2,0,-12,-62,-1,62*,-3,-3,
COc1ccc(-c2nc(CN3CCN(c4cc(C)nc(C)c4)CC3)c(C)o2)c2ccccc12,2,0,6,-31,4,67*,45*,43*,
COC(=O)c1ccc(C(=O)OC)c(NS(=O)(=O)c2ccc(NC(C)=O)cc2)c1,4,-2,33,-68,-8,34*,71*,62*,
Nc1ncccc1C(=O)OCC(=O)NC1CCCCCC1,11,·,·,-19,·,33*,56*,43*,
COc1ncccc1-c1nnn(-c2ccc(Cl)nc2)n1,17,0,14,17,2,27*,+,+,
O=C(Nc1ccc(F)cc1)c1ccc2[nH]c(=O)c(=O)[nH]c2c1,9,0,-20,18,2,2,·,·,
NC(=O)c1ccccc1NC(=O)/C=C/C(=O)O,-1,-1,41,-30,1,50*,57*,49*,
COc1ccccc1C(O)c1ncc(-c2cccc3ccccc23)[nH]1 (stereo unspecified),11,·,·,9,·,60*,+,+,
CCOc1cc(C2C3=C(CCCC3=O)N(CCC(=O)O)C3=C2C(=O)CCC3)ccc1OS(=O)(=O)c1ccc(C)cc1,9,2,1,-111,-375,79*,83*,72*,
CCOC(=O)N1CCN(C2CCCN(C(=O)c3ccccc3N(C)C)C2)CC1 (stereo unspecified),0,-5,14,10,·,2,·,·,
SMILES,GDH-TPI counter-1,3CLpro inhibitor,DUSP3 inh,CCHF vOTU inh,RecA splice inh,FBA Mtb inh,Mtb FBA inh conf,GDH-TPI counter-2,others
Cc1ccc2cc(CN(c3cccc(C)c3C)S(=O)(=O)c3ccccc3)c(=O)[nH]c2c1,8,10,25,-1,-2,-3,·,·,
CCc1cccc(Nc2c([N+](=O)[O-])cc(C(=O)N3CC(=O)Nc4ccccc43)cc2[N+](=O)[O-])c1,16,0,5,0,2,111*,145*,103*,
COc1ccc2c(COC(=O)c3n[nH]c4ccccc34)cc(=O)oc2c1,14,-2,15,4,0,35*,124*,107*,
COC(=O)c1nc(N)sc1-c1ccccc1,-4,2,-16,8,·,11,·,·,
COc1ccc2cc(C(N)=O)c(=Nc3ccc(C)cc3)oc2c1,1,-3,15,-10,-1,35*,·,+,
COc1cc2cc(C(c3nnnn3Cc3ccc(F)cc3)N3CCCCCC3)c(=O)[nH]c2cc1OC (stereo unspecified),22,2,14,·,-5,49*,-2,-2,
COc1ccc(/C(O)=C2/C(=O)C(=O)N(Cc3cccnc3)C2c2ccncc2)cc1F (stereo unspecified),18,2,24,13,·,0,·,·,
COc1cccc(C(=O)Nc2cccc(-c3ccc(N4CCOCC4)nn3)c2)c1OC,5,·,·,-5,-3,4,·,·,
COc1ccc(CCNC(=O)C(=O)c2cn(CC(=O)N3CCOCC3)c3ccccc23)cc1OC,12,-4,-10,17,2,27*,+,+,
COCc1cc(C)nc(N)c1C#N,3,·,18,-8,-1,29*,+,+,
CN1[C@@H](Cc2ccccc2)COc2cccc(N3CCCC3)c2S1(=O)=O,·,·,·,5,·,·,·,·,
CCOC(=O)/C(N=Nc1ccc(C(=O)O)cc1[N+](=O)[O-])=C(\C)O,6,6,13,14,-1,-1,·,·,
COC(=O)C1=CN(CCOC23CC4CC(CC(C4)C2)C3)C=C(C(=O)OC)C1c1ccsc1,-1,2,9,-60,-23,63*,101*,85*,
Cc1c(CCC(=O)NCC(=O)NCC(=O)O)c(=O)oc2cc3oc4c(c3cc12)CCCC4,21,2,-7,-28,0,35*,-3,-4,
